Data reported in PubChem BioAssay AID1117361 (Southern Research Institute, 2015).
Screen size: about 3,600 compounds; about 900 (25%) were called active. No rule for the calls is given here. Only a sample is shown. Where a call stands in place of a potency, no number is given. Potency and affinity values are given separately.

Each molecule was assayed against Protein Tat (Human immunodeficiency virus type 1 group M subtype B (isolate HXB2)) (UniProt P04608) (assay: HIV-1 Tat–TAR interaction blockers – biochemical, fluorescence polarization, FAM-labeled TAR RNA, counter-screen for Vif-APOBEC3G degradation inhibitor project, dose response (AID 1117361)). Settings: Tat-TAR RNA binding; series mostly up to 100 µM.
In the case of `CC1CN(Cc2cc(=O)[nH]c(C3CC3)n2)CC(C)O1` (centres undefined), the outcome is reported as “inactive”.
In the case of `Cn1c(Cn2c(=O)sc3ccccc32)nnc1SCC(=O)NCc1ccc(F)cc1`, the outcome is reported as “inactive”.
`Cc1cc(=O)oc2cc(OCC(=O)NCc3cccnc3)ccc12` was tested, and the outcome was “inactive”.
With `Fc1cc(F)cc(NC(=S)NCCCN2CCOCC2)c1` the outcome was “inactive”.
`COC(=O)c1ccccc1NC(=O)c1noc2c1CCC2` was tested, and the outcome was “inactive”.
For `COc1ccccc1NC(=O)CSc1nnc(C)n1CCc1ccccc1`, the outcome was “inactive”.
For `Cc1ccc(C2CC(c3cccc(Cl)c3)n3nc(N)nc3N2)cc1` (centres undefined), the outcome was “inactive”.
`COc1ccc(C2CC(c3cccs3)n3nc(N)nc3N2)cc1` (centres undefined) was tested, and the outcome was “inactive”.
With `COc1cc(CNCCc2ccccc2F)ccc1OCc1ccc(Cl)nc1` the outcome was “inactive”.
For `CCOc1cc(C)nc(NCCc2ccc(OC)c(OC)c2)n1`, the outcome was “inactive”.
With `Cc1ccc(NC(=O)C(C)NC(=O)OCc2ccccc2)cc1C` (centres undefined) the outcome was “inactive”.
`Cc1cc(=O)[nH]c2c1c(C)nn2C1CCCCC1` was tested, and the outcome was “inactive”.
`O=C(CC1SCCNC1=O)Nc1ccc(Cl)cc1` (centres undefined) was tested, and the outcome was “inactive”.
With `CSc1nc(NCCCO)c2c3c(sc2n1)CN(C)CC3` the outcome was “inactive”.
`Fc1cccc(-c2cc3nc4c(c(NCc5ccco5)n3n2)CCCC4)c1` was tested, and the outcome was “inactive”.
With `CCC1=NN2C(=N)/C(=C\c3cccn3-c3cccc(Cl)c3)C(=O)N=C2S1` the outcome was “inactive”.
`COc1ccc(NC2CS(=O)(=O)CC2NCc2ccco2)cc1` (centres undefined) was tested, and the outcome was “inactive”.
For `COc1cccc(S(=O)(=O)N2CCN(c3ccccc3F)CC2)c1`, the outcome was “inactive”.
With `COc1ccccc1CNC(=O)COC(=O)c1ccc(NC(N)=O)cc1` the outcome was “inactive”.
In the case of `O=S(=O)(NCc1ccc2c(c1)OCO2)c1cccc(S(=O)(=O)N2CCOCC2)c1`, the outcome is reported as “inactive”.
For `COCCN1Cc2cccc(C(=O)NCc3ccccn3)c2C1=O`, the outcome was “inactive”.
In the case of `Cc1cccc(N2CCN(CC(O)COc3ccc(Cl)cc3)CC2)c1` (centres undefined), the outcome is reported as “inactive”.
With `COCC(=O)NC1CCN(CC(=O)Nc2ccc(OC)cc2[N+](=O)[O-])CC1` the outcome was “inactive”.
For `CC(=O)NS(=O)(=O)c1cccnc1Nc1cccc(Cl)c1`, the outcome was “inactive”.
For `CCc1nnc(NC(=O)c2ccc3c(c2)C(=O)N(C(C)(C)C)C3=O)s1`, the outcome was “inactive”.
`N#Cc1cccc(Oc2ccc(S(=O)(=O)N3CCCC3)cn2)c1` was tested, and the outcome was “inactive”.
In the case of `NC(=O)C1CCCN(CC(=O)Nc2ccccc2C(=O)NC2CC2)C1` (centres undefined), the outcome is reported as “inactive”.
With `COC(=O)Cc1cc(=O)n(-c2nc3ccccc3[nH]2)[nH]1` the outcome was “inactive”.
In the case of `Cc1cccc(N(CC(=O)N/N=C/c2ccc(OCC(=O)NCc3ccco3)cc2)S(C)(=O)=O)c1C`, the outcome is reported as “inactive”.
With `CCc1ccc(CNCc2cccnc2)cc1` the outcome was “inactive”.
With `CCn1c(CNc2ccc(C)cc2)nnc1SCC(=O)NCc1ccccc1` the outcome was “inactive”.
`Cc1ccc(CNC(=O)COc2ccc3c(c2)CCC3)cc1` was tested, and the outcome was “inactive”.
With `COc1ccc(OC)c(-c2cc(C(=O)NCc3cccs3)no2)c1` the outcome was “inactive”.
In the case of `CC1(C)Oc2ccc(C(=O)NC3CCCC3)cc2N(CC(=O)N2CCOCC2)C1=O`, the outcome is reported as “inactive”.
For `COc1cc(SC)ccc1C(=O)Nc1c(C)cccc1C`, the outcome was “inactive”.
With `CC(Oc1ccc(Cl)cc1)C(=O)Nc1ncccn1` (centres undefined) the outcome was “inactive”.
With `N[C@@H](Cc1c[nH]c2ccccc12)C(=O)O` the outcome was “inactive”.
`O=C(CCc1c[nH]c2ccccc12)NC1CC1` was tested, and the outcome was “inactive”.
For `Cc1cccc(C)c1N1C(=O)C2ON(c3ccccc3)C(c3ccncc3)C2C1=O` (centres undefined), the outcome was “inactive”.
In the case of `Cc1nn(CC(=O)NCc2ccccc2Cl)c(C)c1[N+](=O)[O-]`, the outcome is reported as “inactive”.
In the case of `O=C(Nc1cnn(Cc2c(Cl)cccc2Cl)c1)c1ccc([N+](=O)[O-])cc1`, the outcome is reported as “inactive”.
In the case of `Cc1sc2ncnc(OCC(=O)N3CCN(S(=O)(=O)c4ccc(Cl)cc4)CC3)c2c1C`, the outcome is reported as “inactive”.
For `CC(C)c1nc2sc3c(NCc4ccco4)ncnc3c2c2c1COC(C)(C)C2`, the outcome was “inactive”.
In the case of `CCCC(=O)NC1=C(Cl)C(=O)c2ccccc2C1=O`, the outcome is reported as “inactive”.
In the case of `CCC(=O)Nc1cc2c(cc1C(=O)CC)OCCO2`, the outcome is reported as “inactive”.
With `Cc1ccc(S(=O)(=O)Nc2ccc3nc(C)sc3c2)cc1` the outcome was “inactive”.
`CCOc1ccc(S(=O)(=O)Nc2ccc(S(=O)(=O)N3CCCCC3)cc2)cc1` was tested, and the outcome was “inactive”.
For `COc1ccc(N2CCN(C(=O)COc3ccccc3)CC2)cc1`, the outcome was “inactive”.
`CC(=O)N1CCN(c2ccc(NCc3ccc4c(c3)OCO4)cc2)CC1` was tested, and the outcome was “inactive”.
`CCN1CCN(c2ccc(NC(=O)Cc3ccccc3)cc2)CC1` was tested, and the outcome was “inactive”.
`Cc1snc(S(=O)(=O)Cc2ccccc2Cl)c1C#N` was tested, and the outcome was “inactive”.
In the case of `COc1ccc(/C=C/CN2CCN(Cc3ccccc3)C(CCO)C2)cc1` (centres undefined), the outcome is reported as “inactive”.
`CSc1ccccc1NC(=O)c1noc2c1CCC2` was tested, and the outcome was “inactive”.
`CCCCS(=O)(=O)N1CCCC(C(=O)N2CCOCC2)C1` (centres undefined) was tested, and the outcome was “inactive”.
With `COc1ccc(C2CC(O)(c3ccccc3)Oc3c(C)ccc(C)c32)cc1` (centres undefined) the outcome was “inactive”.
With `Cn1c2ccccc2c2ccc3c(c21)C(=O)C=CC3=O` the outcome was “inactive”.
In the case of `Cc1ccc(CN(C(=O)Cn2nnc3ccccc32)C(C(=O)NCc2ccco2)c2cccs2)cc1` (centres undefined), the outcome is reported as “inactive”.
`CCOc1cc(C(C(=O)NCC2CCCO2)N(C(=O)Cn2nnc3ccccc32)c2cccc(OC)c2)ccc1O` (centres undefined) was tested, and the outcome was “inactive”.
For `CCCCn1c(SCC(=O)Nc2ccc3c(c2)OCCO3)nnc1C(CC)N(C)C` (centres undefined), the outcome was “inactive”.
With `C/C(=N\Nc1ccc2nncn2n1)c1ccc(Br)s1` the outcome was “inactive”.
For `COc1cc(Cc2cnc(N)nc2N)cc(OC)c1OC`, the outcome was “inactive”.
`O=C1C(C=NC2CC2)=C(O)c2ccccc21` was tested, and the outcome was “inactive”.
In the case of `COc1ccc(Cl)cc1N(CC(=O)Nc1ccc2c(c1)OCCO2)S(C)(=O)=O`, the outcome is reported as “inactive”.
For `O=C(CN1CCN(CC(=O)Nc2ccc3c(c2)OCO3)CC1)Nc1ccc(F)cc1`, the outcome was “inactive”.
`CCn1c(=O)c2cc(C(=O)N(C)c3ccccc3F)sc2c2ccccc21` was tested, and the outcome was “inactive”.
In the case of `CCOC(=O)N1CCC(NC(=O)C2CCN(c3nc(-c4ccc(OC)cc4)no3)CC2)CC1`, the outcome is reported as “inactive”.
`CCOC(=O)C1CCCN(C(=O)c2c(-c3ccccc3Cl)noc2C)C1` (centres undefined) was tested, and the outcome was “inactive”.
In the case of `O=C(CCCc1c[nH]c2ccccc12)NCc1ccc2c(c1)OCO2`, the outcome is reported as “inactive”.
With `Cc1oc(-c2ccccc2)nc1C(=O)OCC(=O)NCc1ccc(F)cc1` the outcome was “inactive”.
In the case of `O=C(OCC(=O)N1CCN(C(=O)c2ccco2)CC1)c1cc(-c2ccco2)nc2ccccc12`, the outcome is reported as “inactive”.
In the case of `CS(=O)(=O)N(CC(=O)NCc1ccc2c(c1)OCO2)Cc1ccccc1`, the outcome is reported as “inactive”.
In the case of `CC(C)Oc1ccc(C(=O)N(Cc2ccco2)C2CCS(=O)(=O)C2)cc1` (centres undefined), the outcome is reported as “inactive”.
`CCOC(=O)C1CCCN(Cc2ccc(O)c(OC)c2)C1` (centres undefined) was tested, and the outcome was “inactive”.
`Cc1cc(C(=O)OC2CCOC2=O)c2ccccc2n1` (centres undefined) was tested, and the outcome was “inactive”.
